The values that follow come from PubChem BioAssay (NCATS).

The target in assay [1] is Cellular tumor antigen p53 (Homo sapiens) (UniProt P04637). The assay can be described thus: Primary qHTS for small molecule compounds that upregulate eGFP-tagged delta133p53alpha (in N-terminal) cells. (AID 2060322).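 Further: series mostly up to about 56 µM; 0% = DMSO vehicle and 100% = reference activator; nearly all actives have a fitted effect of over 75% in size.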 The settings on record: NCI-H358 eGFP-delta133p53alpha fluorescence, 24 h; activation: hits give high values. The gist of the method: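 NCI-H358 cells pre-induced 24 h with 10 ng/ml doxycycline to express N-terminal eGFP-delta133p53alpha, then dosed 24 h at 37C without doxycycline; fixed, Hoechst-stained, GFP intensity by laser scanning cytometry, normalized to DMSO (0%) and 57.5 uM 5-azacytidine (100%).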
Cellular tumor antigen p53 (Homo sapiens), sequence (P04637 whole entry, looked up): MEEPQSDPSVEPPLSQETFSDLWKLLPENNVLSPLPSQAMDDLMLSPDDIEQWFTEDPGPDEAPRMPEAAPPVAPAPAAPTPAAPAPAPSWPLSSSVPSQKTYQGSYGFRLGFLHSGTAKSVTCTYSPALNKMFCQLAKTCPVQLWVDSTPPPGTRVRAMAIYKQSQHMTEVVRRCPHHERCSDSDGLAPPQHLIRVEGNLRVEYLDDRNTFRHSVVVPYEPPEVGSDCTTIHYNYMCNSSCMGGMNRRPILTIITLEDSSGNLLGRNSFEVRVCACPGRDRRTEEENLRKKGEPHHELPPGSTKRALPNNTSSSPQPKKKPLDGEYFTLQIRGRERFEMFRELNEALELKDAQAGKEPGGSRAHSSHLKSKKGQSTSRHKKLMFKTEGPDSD

Assay [2] concerns the target Aldehyde dehydrogenase, mitochondrial (Homo sapiens) (UniProt P05091). The assay is described as follows: qHTS for Inhibitors of the Aldehyde Dehydrogenase Family (ALDH2) Primary screen (AID 2061308).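 Further: plate controls were vehicle for no effect and reference inhibitor for full effect; nearly all actives have a fitted effect of over 55% in size.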
The nature of assay [3]: qHTS for Inhibitors of the Aldehyde Dehydrogenase Family (ALDH1A2, ALDH1A3, ALDH2, ALDH3A1) (AID 2061307). Further: test system not described further here; potency means the concentration at half of the fitted maximal effect; nearly all actives have a fitted effect of over 50% in size.
Assay [4] concerns the target Retinaldehyde dehydrogenase 3 (Homo sapiens) (UniProt P47895). The assay can be described thus: qHTS for Inhibitors of the Aldehyde Dehydrogenase Family (ALDH1A3) Primary screen (AID 2061315).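 Further: plate controls were DMSO vehicle for no effect and reference inhibitor for full effect.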
Assay [5] has as its target Aldehyde dehydrogenase 1A1 (Homo sapiens) (UniProt P00352). The assay can be described thus: qHTS for Inhibitors of the Aldehyde Dehydrogenase Family (ALDH1A1) Confirmatory screens (AID 2061316). Further: on the % scale 0 is the no-effect control and ±100 the full control effect; nearly all actives have a fitted effect of over 65% in size.

Inconclusive results are not listed. Unmarked numbers belong to inactive results. Calls of active or inactive are those of the source. The call rests on the fitted dose curve; in most records, active means well fitted curve in the direction sought with a large enough effect; inconclusive means small, poorly fitted or top-dose-only effect, or another doubt; inactive means no such curve, though single readings can be large; an effect the other way counts as inactive or inconclusive.

For `COc1ccc(/C=C/C(=O)N2CCCC2)cc1`, the activation in assay [1] was 2.68%. For the same compound, in assay [2], the Potency result was “inactive”.

On to `C=CCC1=C[C@]2(OC)[C@H](C)[C@@H](c3ccc(O)c(OC)c3)O[C@]2(OC)CC1=O`, for which, in assay [1], the activation is -15.2%. In addition, the Potency entry in assay [2] is “inactive”.

For the compound `CC(C)n1nc(C#Cc2ccccc2)c2c(N)ncnc21`, the activation in assay [1] was 25%. Also, the Potency result in assay [2] was “inactive”.

Take `N#Cc1cc(F)cc(-c2nc(-c3ccccn3)no2)c1`: the activation in assay [1] was -12.4%. The Potency entry in assay [2] is “inactive”.

Take `Cn1c(N2CCCCS2(=O)=O)nc(C(=O)NCc2ccc(F)cc2)c(O)c1=O`: the activation in assay [1] was 0.955%. Moreover, the Potency in assay [3] was 12.7 µM (active). Further, the Potency entry in assay [4] and in assay [5] was “inactive” throughout.

On to `COc1cc(/C=C/C(=O)O[C@H]2[C@@H]3C=CO[C@@H](O[C@@H]4O[C@H](CO)[C@@H](O)[C@H](O)[C@H]4O)[C@@H]3[C@@]3(CO)O[C@@H]23)ccc1O`, for which the activation in assay [1] is -2.29%. Further, in assay [2], the Potency entry was “inactive”.

As for `NC(=O)c1ccc(OCC2NC(=O)C3CCCN3C2=O)cc1` (stereo unspecified), the activation in assay [1] is -12.2%. Moreover, the Potency result in assay [2] was “inactive”.

For the compound `COc1cc2c(cc1O)C1(Cc3ccc4c(c3C1O)OCO4)[N+](C)([O-])CC2` (stereo unspecified), in assay [1], the activation was -8.04%. Moreover, in assay [2], the Potency result is “inactive”.

For `C[C@@H]1O[C@@H](O[C@H]2[C@@H]3C=CO[C@@H](O[C@@H]4O[C@H](CO)[C@@H](O)[C@H](O)[C@H]4O)[C@@H]3[C@@]3(CO)O[C@@H]23)[C@H](O)[C@H](OC(=O)/C=C/c2ccc(O)c(O)c2)[C@H]1O`, the activation in assay [1] was 2.29%. Besides, the Potency entry in assay [2] was “inactive”.

Consider `COc1cc(C2Oc3c(OC)cc(CCCO)cc3C2CO)ccc1O` (stereo unspecified), for which the activation in assay [1] is -18.8%. Further, in assay [2], the Potency result is “inactive”.

As to `C=C(C)Cn1c(SCC(=O)c2cccs2)nc2sc3c(c2c1=O)CCCC3`, in assay [1], the activation is -5.73%. Moreover, the Potency entry in assay [2] is “inactive”.

Regarding `C[C@]1(C2CCCC2)Cc2cc(OCC(=O)O)c(Cl)c(Cl)c2C1=O`, the activation in assay [1] was -3.67%. In assay [2], the Potency entry was “inactive”.
